The source of these data is paper PMC7862700, “An all-to-all approach to the identification of sequence-specific readers for epigenetic DNA modifications on cytosine”.

What all share (assay): DAPPL (digital affinity profiling via proximity ligation, sequencing); 10 mM Tris-HCl pH 7.5, 50 mM NaCl, 1 mM DTT, 4% glycerol, room temperature, 30 min; GST-TFs on glutathione beads, 16-mer random dsDNA library, 0.1% formaldehyde crosslink after washing; high values mean tight binding
Assay [1] has as its target T1, FEV (Homo sapiens, UniProt Q99581 1-238).
T1 sequence: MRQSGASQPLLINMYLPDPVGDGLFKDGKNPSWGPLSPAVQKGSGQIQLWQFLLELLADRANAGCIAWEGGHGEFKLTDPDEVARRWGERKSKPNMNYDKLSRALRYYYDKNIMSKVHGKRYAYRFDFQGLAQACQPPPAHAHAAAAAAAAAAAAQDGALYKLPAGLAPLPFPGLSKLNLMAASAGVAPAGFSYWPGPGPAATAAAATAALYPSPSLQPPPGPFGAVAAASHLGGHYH
The note with it: protein: recombinant; tags: N-terminal GST; dsDNA, one strand shown. In short, it runs like this: (§1)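 Human transcription factors carrying a GST fusion were produced in yeast, bound to glutathione beads, tagged with DNA barcodes and pooled together with a tag-only sample. Each pool was held with 200 nmole of a random double-stranded 16-mer DNA library in Tris/NaCl/DTT/glycerol buffer for 30 min at room temperature, then washed, crosslinked in 0.1% formaldehyde, proximity-ligated with BsaI/T4 ligase (1 h, 37 °C), PCR-amplified and sequenced on an Illumina NextSeq500. Binding signal is the read frequency of each hexamer for a given factor divided by its frequency in the tag-only sample.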

The target in assay [2] is ETV5 (Homo sapiens, UniProt P41161 1-510). The conditions noted are these: protein: recombinant; tags: N-terminal GST; dsDNA, one strand shown. In outline:
as §1

Assay [3] concerns the target HSF1 (Homo sapiens, UniProt Q00613 1-529). The conditions noted are these: protein: recombinant; tags: N-terminal GST; chain copies: 3; dsDNA, one strand shown. In outline:
as §1

Assay [4] deals with T2, SPIC (Homo sapiens, UniProt Q8N5J4 1-248).
T2 sequence: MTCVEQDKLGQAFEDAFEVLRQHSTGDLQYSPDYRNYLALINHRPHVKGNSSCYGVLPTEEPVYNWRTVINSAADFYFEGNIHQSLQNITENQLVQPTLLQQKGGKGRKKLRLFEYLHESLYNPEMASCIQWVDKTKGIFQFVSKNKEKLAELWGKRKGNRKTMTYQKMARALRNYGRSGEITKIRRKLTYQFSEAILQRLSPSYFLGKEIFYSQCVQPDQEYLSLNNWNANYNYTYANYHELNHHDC
The conditions noted are these: protein: recombinant; tags: N-terminal GST; dsDNA, one strand shown. In short, it runs like this: as §1

Assay [5] addresses ELF4 (Homo sapiens, UniProt Q99607 1-663). The conditions noted are these: protein: recombinant; tags: N-terminal GST; dsDNA, one strand shown. In short, it runs like this: as §1
Assay [6] deals with T3, ELK4 (Homo sapiens, UniProt P28324-2 1-405).
T3 sequence: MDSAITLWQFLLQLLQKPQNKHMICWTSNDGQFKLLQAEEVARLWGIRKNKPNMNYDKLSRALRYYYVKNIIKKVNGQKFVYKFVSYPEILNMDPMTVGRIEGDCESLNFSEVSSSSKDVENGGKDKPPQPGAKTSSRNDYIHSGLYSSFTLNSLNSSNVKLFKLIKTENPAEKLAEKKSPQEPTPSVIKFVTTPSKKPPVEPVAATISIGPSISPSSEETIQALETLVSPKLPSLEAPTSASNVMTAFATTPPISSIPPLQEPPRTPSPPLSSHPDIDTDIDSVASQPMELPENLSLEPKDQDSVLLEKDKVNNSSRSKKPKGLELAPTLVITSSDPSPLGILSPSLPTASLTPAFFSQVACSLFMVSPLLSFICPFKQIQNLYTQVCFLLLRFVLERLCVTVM
The conditions noted are these: protein: recombinant; tags: N-terminal GST; dsDNA, one strand shown. In outline:
as §1

Assay [7] addresses T4, ETV2 (Homo sapiens, UniProt O00321 1-342).
T4 sequence: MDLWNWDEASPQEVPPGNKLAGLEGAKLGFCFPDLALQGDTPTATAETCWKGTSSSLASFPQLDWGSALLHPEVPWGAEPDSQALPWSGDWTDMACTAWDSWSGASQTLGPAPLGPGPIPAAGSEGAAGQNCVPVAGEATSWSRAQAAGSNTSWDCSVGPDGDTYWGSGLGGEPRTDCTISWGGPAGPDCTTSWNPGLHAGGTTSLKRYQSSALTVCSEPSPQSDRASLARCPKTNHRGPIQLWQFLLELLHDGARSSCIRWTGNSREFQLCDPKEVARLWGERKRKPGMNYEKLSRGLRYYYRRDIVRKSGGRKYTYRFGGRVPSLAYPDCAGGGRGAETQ
The conditions noted are these: protein: recombinant; tags: N-terminal GST; dsDNA, one strand shown. In outline: as §1

Assay [8] addresses T5, ELF3 (Homo sapiens, UniProt P78545 1-371).
T5 sequence: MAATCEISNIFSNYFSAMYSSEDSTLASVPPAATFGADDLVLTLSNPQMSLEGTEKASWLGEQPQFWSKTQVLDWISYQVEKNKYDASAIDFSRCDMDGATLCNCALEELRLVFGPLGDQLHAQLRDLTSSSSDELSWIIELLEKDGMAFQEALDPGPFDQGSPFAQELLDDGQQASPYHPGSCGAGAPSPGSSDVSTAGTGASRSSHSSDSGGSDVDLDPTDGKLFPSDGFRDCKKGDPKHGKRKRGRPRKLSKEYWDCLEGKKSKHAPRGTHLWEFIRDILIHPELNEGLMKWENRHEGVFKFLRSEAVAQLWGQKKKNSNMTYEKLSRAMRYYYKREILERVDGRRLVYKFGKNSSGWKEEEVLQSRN
The conditions noted are these: protein: recombinant; tags: N-terminal GST; dsDNA, one strand shown. In outline:
as §1

Assay [9] addresses CRX (Homo sapiens, UniProt O43186 1-299). The note with it: protein: recombinant; tags: N-terminal GST; dsDNA, one strand shown. In short, it runs like this: as §1
Assay [10] addresses ETV1 (Homo sapiens, UniProt P50549 1-477). The note with it: protein: recombinant; tags: N-terminal GST; dsDNA, one strand shown. In outline: as §1
For assay [11], the target named is T6, ERF (Homo sapiens, UniProt P50548 1-548).
T6 sequence: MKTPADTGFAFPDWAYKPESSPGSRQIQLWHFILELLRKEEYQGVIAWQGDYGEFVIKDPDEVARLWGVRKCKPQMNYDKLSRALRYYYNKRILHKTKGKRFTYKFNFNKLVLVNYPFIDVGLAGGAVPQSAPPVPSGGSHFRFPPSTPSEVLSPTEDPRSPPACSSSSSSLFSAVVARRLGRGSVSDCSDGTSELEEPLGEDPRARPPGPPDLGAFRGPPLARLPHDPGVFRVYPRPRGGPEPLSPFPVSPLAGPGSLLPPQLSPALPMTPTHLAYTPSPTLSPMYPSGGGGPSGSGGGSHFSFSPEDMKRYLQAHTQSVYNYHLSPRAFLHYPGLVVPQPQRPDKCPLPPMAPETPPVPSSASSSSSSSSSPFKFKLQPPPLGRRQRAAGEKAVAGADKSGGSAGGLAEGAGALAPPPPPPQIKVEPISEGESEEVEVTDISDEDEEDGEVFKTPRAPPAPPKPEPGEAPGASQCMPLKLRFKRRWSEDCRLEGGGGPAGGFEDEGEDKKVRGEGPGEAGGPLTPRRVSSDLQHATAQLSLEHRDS
The note with it: protein: recombinant; tags: N-terminal GST; dsDNA, one strand shown. In outline: as §1

Assay [12] has as its target T7, ETV3L (Homo sapiens, UniProt Q6ZN32 1-361).
T7 sequence: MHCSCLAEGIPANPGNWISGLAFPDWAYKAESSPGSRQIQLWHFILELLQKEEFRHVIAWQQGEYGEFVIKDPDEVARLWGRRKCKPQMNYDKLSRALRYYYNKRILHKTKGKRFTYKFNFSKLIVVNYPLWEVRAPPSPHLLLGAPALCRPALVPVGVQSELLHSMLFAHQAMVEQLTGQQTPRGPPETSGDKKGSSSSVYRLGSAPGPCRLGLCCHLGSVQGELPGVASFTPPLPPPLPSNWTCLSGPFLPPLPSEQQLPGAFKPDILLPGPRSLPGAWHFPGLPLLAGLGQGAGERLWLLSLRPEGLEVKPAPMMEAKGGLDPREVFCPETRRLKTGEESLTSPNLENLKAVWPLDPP
The conditions noted are these: protein: recombinant; tags: N-terminal GST; dsDNA, one strand shown. In short, it runs like this: as §1

The target of assay [13] is T8, ETS2 (Homo sapiens, UniProt P15036 1-469).
T8 sequence: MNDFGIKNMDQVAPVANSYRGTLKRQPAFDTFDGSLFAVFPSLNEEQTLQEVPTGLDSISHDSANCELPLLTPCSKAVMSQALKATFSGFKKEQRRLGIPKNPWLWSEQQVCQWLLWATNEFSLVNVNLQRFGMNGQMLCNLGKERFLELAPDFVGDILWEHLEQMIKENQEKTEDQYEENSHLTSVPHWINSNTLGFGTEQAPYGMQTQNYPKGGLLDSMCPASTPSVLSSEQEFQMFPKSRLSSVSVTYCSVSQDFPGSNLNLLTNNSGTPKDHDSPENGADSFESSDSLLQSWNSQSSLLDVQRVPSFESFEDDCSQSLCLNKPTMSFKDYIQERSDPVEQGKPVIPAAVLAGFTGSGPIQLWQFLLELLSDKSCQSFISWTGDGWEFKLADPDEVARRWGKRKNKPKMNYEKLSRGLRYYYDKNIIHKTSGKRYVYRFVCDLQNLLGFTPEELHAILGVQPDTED
The conditions noted are these: protein: recombinant; tags: N-terminal GST; dsDNA, one strand shown. In outline: as §1

Assay [14] concerns the target T9, SPDEF (Homo sapiens, UniProt O95238 1-335).
T9 sequence: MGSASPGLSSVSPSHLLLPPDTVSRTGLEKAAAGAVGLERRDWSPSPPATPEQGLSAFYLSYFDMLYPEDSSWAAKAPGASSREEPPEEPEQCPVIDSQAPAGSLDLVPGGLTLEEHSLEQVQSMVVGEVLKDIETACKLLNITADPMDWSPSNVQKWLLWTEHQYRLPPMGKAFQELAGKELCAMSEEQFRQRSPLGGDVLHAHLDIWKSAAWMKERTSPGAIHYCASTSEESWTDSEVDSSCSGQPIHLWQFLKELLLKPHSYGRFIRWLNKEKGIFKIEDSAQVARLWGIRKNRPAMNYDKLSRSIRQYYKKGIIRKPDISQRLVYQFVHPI
The conditions noted are these: protein: recombinant; tags: N-terminal GST; dsDNA, one strand shown. In outline:
as §1

Assay [15] concerns the target T10, ETV7 (Homo sapiens, UniProt Q9Y603 1-341).
T10 sequence: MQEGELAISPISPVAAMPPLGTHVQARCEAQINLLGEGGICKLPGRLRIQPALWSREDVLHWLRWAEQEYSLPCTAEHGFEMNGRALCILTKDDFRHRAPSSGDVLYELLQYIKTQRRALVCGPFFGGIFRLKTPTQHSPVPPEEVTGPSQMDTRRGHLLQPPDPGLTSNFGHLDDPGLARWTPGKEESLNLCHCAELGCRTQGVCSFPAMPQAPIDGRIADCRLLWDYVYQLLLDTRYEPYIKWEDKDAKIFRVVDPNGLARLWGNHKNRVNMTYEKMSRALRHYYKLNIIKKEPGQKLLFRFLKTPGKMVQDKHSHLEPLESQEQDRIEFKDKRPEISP
The conditions noted are these: protein: recombinant; tags: N-terminal GST; dsDNA, one strand shown. In outline: as §1

Assay [16] has as its target T11, ELF5 (Homo sapiens, UniProt Q9UKW6-2 1-255).
T11 sequence: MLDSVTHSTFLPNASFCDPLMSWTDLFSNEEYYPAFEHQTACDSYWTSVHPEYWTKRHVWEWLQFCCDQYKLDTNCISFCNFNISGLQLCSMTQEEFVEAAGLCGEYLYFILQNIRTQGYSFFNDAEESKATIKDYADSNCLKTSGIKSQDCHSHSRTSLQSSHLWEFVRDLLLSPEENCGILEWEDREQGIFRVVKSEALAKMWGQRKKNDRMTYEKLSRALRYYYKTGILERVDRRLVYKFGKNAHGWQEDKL
The conditions noted are these: protein: recombinant; tags: N-terminal GST; dsDNA, one strand shown. In short, it runs like this: as §1

The target in assay [17] is T12, ETV3 (Homo sapiens, UniProt P41162-2 1-143).
T12 sequence: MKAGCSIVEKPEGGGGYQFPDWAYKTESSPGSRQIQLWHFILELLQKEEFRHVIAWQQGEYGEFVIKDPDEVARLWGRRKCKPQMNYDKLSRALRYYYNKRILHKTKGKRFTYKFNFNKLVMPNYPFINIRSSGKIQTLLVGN
The conditions noted are these: protein: recombinant; tags: N-terminal GST; dsDNA, one strand shown. In short, it runs like this: as §1

Assay [18] deals with ETV6 (Homo sapiens, UniProt P41212 1-452). The conditions noted are these: protein: recombinant; tags: N-terminal GST; dsDNA, one strand shown. In short, it runs like this: as §1
Sequence of ETV6 (P41212 whole entry): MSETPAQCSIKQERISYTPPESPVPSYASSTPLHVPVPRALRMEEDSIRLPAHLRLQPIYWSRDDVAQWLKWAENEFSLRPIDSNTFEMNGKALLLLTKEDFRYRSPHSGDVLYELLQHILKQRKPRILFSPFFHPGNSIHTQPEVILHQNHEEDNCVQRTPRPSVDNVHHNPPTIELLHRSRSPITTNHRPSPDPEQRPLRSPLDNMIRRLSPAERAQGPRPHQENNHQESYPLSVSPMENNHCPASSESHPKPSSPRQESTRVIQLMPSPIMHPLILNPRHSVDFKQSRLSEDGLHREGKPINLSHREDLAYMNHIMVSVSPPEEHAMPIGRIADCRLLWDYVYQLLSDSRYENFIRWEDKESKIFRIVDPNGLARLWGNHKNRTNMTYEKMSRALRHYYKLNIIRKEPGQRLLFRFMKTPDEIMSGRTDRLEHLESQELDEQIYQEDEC

Sequence of ETV1 (P50549 whole entry): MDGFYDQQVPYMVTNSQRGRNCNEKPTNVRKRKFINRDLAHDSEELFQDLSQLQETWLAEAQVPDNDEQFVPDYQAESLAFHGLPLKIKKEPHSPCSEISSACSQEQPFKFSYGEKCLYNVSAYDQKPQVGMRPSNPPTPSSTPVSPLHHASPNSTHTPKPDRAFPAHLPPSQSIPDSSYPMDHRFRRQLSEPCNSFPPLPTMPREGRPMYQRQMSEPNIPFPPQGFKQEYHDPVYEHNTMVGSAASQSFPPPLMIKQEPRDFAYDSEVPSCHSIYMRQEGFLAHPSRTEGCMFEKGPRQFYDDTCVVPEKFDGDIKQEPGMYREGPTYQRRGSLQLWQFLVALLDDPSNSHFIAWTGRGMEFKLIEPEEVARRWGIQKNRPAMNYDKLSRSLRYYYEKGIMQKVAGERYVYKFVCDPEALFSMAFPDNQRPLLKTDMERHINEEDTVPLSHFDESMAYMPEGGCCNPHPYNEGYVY
Sequence of ELF4 (Q99607 whole entry): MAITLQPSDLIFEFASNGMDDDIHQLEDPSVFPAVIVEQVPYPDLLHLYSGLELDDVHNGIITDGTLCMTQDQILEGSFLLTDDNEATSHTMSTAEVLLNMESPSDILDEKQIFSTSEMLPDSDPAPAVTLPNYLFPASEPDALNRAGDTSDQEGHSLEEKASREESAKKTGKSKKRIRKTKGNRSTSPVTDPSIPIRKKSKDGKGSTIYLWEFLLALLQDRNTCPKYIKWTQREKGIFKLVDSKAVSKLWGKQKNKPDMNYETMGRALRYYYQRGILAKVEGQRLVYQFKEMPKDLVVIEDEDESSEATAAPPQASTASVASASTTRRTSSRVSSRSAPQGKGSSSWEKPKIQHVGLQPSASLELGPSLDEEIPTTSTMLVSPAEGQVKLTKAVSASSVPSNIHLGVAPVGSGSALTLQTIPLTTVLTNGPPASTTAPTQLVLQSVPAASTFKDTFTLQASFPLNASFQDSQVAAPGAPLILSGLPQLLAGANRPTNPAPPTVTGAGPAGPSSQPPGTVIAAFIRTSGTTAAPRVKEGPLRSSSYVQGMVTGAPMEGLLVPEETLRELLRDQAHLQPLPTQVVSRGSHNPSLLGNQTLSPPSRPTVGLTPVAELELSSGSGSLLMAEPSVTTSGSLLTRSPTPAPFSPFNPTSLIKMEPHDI
Sequence of CRX (O43186 whole entry): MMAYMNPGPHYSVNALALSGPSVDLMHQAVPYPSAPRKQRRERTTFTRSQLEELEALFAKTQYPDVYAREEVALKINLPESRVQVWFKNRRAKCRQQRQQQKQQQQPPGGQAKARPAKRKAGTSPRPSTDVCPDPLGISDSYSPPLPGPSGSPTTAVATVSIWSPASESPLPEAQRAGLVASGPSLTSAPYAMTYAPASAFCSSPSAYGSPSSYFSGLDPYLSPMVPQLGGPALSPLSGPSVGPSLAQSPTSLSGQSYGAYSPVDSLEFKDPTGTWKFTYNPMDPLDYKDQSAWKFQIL
Sequence of ETV5 (P41161 whole entry): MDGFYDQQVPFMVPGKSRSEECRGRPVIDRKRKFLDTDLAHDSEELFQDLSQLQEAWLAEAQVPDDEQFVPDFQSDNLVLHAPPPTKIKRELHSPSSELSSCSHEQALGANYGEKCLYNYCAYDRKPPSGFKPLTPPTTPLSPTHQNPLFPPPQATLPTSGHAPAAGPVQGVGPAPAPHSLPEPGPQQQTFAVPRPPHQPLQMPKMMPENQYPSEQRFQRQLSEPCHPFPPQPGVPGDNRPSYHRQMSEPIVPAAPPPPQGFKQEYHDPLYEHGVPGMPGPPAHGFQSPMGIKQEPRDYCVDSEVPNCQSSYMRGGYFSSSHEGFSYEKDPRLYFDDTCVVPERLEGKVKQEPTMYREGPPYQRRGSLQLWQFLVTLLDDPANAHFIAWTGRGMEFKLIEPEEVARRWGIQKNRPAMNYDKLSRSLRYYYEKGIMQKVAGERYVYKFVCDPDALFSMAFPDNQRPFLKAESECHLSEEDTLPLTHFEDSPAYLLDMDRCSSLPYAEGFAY
Sequence of HSF1 (Q00613 whole entry): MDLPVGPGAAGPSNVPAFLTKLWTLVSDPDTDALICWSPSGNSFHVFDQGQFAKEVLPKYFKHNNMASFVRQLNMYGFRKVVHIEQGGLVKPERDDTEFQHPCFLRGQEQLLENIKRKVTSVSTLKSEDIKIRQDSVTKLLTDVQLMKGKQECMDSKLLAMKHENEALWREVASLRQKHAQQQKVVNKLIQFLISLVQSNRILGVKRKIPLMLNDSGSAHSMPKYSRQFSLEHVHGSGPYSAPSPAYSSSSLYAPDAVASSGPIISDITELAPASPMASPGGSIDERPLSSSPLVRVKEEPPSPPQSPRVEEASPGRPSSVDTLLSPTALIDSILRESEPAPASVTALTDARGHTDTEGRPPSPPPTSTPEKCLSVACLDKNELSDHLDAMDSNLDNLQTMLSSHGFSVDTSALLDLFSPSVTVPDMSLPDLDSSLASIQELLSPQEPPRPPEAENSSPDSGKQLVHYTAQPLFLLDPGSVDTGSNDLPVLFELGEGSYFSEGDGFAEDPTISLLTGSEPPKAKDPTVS

As to TTCTAG, the binding signal in assay [1] is 1.15 fold enrichment (6-mer frequency, TF over GST control); in assay [2], 1.11 fold enrichment (6-mer frequency, TF over GST control); in assay [3] it was 7.56 fold enrichment (6-mer frequency, TF over GST control); in assay [4], 1.29 fold enrichment (6-mer frequency, TF over GST control); in [5], 1.22 fold enrichment (6-mer frequency, TF over GST control); in assay [6], 1.22 fold enrichment (6-mer frequency, TF over GST control). The binding signal is 1.18 fold enrichment (6-mer frequency, TF over GST control) in [7]; 1.42 fold enrichment (6-mer frequency, TF over GST control) in [8]; 2.67 fold enrichment (6-mer frequency, TF over GST control) in [9]; 1.2 fold enrichment (6-mer frequency, TF over GST control) in assay [10]; 1.33 fold enrichment (6-mer frequency, TF over GST control) in assay [11]; 1.3 fold enrichment (6-mer frequency, TF over GST control) in assay [12]. Also, the binding signal in assay [13] is 1.34 fold enrichment (6-mer frequency, TF over GST control); in assay [14], 1.17 fold enrichment (6-mer frequency, TF over GST control); in assay [15], 1.45 fold enrichment (6-mer frequency, TF over GST control); in assay [16] it was 1.2 fold enrichment (6-mer frequency, TF over GST control); in assay [17], 1.19 fold enrichment (6-mer frequency, TF over GST control); in assay [18] it was 1.16 fold enrichment (6-mer frequency, TF over GST control).
